# Reference: PubChem BioAssay AID485297 (National Center for Advancing Translational Sciences (NCATS), 2010)
# The campaign covered roughly 320,000 compounds. About 9,100 (2.8%) were called active. Another 3% or so got no clear call; they are omitted. This excerpt belongs to a sample that is enriched for actives. Unmarked numbers belong to inactive results. The call rests on the fitted dose curve; in most records, active means well fitted activation curve with a large enough effect; inconclusive means small, poorly fitted or top-dose-only effect; inactive means no such curve, though single readings can be large or run the other way.
# Experiment: qHTS Assay for Rab9 Promoter Activators; further: nearly all actives have a fitted effect of over 60% in size; on activation, negative = inhibition: % of control where 0% means no effect
# Conditions: Huh7 Rab9 promoter-luciferase reporter, luminescence, 24 h; series mostly up to 9.22 µM; activation, negative = inhibition: at the top concentration
# Text: NIH Chemical Genomics Center [NCGC] NIH Molecular Libraries Probe Production centers Network [MLPCN] MLPCN Grant: MH089537-01 Assay Submitter (PI): Yiannis A. Ioannou NCGC Assay Overview: Niemann Pick Type C (NPC) is a rare neurodegenerative lipidosis that is characterized by lipid storage in the endosomal/lysosomal system. Treatment modalities for this devastating disease are currently non-existent due to the severe obstacles associated with accessing the central nervous system with proteins or genes (Ioannou, 2000). We have developed a new paradigm, termed "Orphan Receptor Bypass Therapy" (ORByT), to address these disorders. This paradigm posits the existence of endogenous "suppressor" proteins whose expression can dramatically improve LSD pathogenesis. The goal is the identification/discovery of small chemical compounds that can modulate the expression of these proteins and provide a new treatment modality for these devastating disorders. One such protein whose overexpression reverses aspects of the NPC phenotype is Rab9. We have developed and optimized a cell based luciferase reporter assay in 1536 well format for the identification of up-regulators of the Rab9 promoter.
# The Rab9 promoter is cloned in front of the luciferase reporter gene, therefore […] promoter activation results in luciferase expression. Frozen stock of the Rab9 promoter transfected Huh7 cells were obtained from the laboratory of Dr. Yiannis Ioannou (The Mount Sinai School of Medicine, New York, NY). Cells were propagated and maintained at NCGC in medium containing RPMI-1640 supplemented with 10% FBS, 2mM L-glutamine, and 50ug/ml penicillin/streptomycin. Cells were harvested in and plated for assays in OP-MEM I reduced-serum medium supplemented with 10% FBS. The Amplite luciferase reporter gene assay kit was purchased from ABD Bioquest and prepared/stored according to manufacturers recommendations. qHTS Assay Setup: 1.Dispensed 5ul of Huh7 cells stably expressing Rab9-luciferase at a density of 1500 cells per well 1536-well plates. 2.Incubate cells at 37C, 5% CO2, and 95% humidity for 2 hours. 3.Transferred 23nl per well of compound in DMSO solution. 4.Incubated at 37C, 5% CO2, and 95% humidity for 24 hours. 5.Dispensed 3ul per well of Amplite reagent(ABD Bioquest) per well. 6.Incubate at ambient for 10 minutes. 7.Read using the luminescence protocol on the ViewLux plate reader (Perkin Elmer).
# Potency means the concentration at half of the fitted maximal effect.
Compound,"activation, negative = inhibition",Potency
NC(=O)c1cc2ccccc2o/c1=N/NC(=O)c1cccc(F)c1,12.8%,–
COc1ccc(C(=O)Nc2nc(-c3ccc(S(=O)(=O)N4CCOCC4)cc3)cs2)cc1,-10.1%,–
CN1CCN(c2ccc(NC(=O)c3ccc4c(c3)OCCO4)cc2Cl)CC1,–,2 µM (active)
Cn1c(-c2ccco2)nc2cc3ccccc3cc21,–,3.98 µM (active)
CCN(c1cccc(C)c1)S(=O)(=O)c1ccc(-c2coc(C)n2)cc1,0.0972%,–
COc1ccc2oc(=O)c(C(=O)N3CCCC3)cc2c1,-2%,–
COc1cc(C(=O)NCC(c2ccco2)N2CCCC2)ccc1OCc1ccccc1 (centres undefined),-5.2%,–
O=C(NC1CC1)c1ccc2c(c1)NC(=O)c1ccccc1S2,0.355%,–
Cc1cc(C)c(S(=O)(=O)N2CCC(C(=O)OCc3c(C)noc3C)CC2)c(C)c1,2.51%,–
CC(=O)c1sc(NC(=O)CCN2C(=O)C3CC=CCC3C2=O)nc1-c1ccccc1 (centres undefined),2.81%,–
COc1cc(OC)cc(C(=O)Nc2nnc(SCC(=O)NCC3CCCO3)s2)c1 (centres undefined),1.89%,–
COc1cccc(C2=CC(=O)C[C@H](c3ccc(F)cc3)C2)c1OC,-9.93%,–
CCN(CC)c1ccc(NC(=O)CN2C(=O)NC3(CCc4ccccc43)C2=O)cc1 (centres undefined),-1.25%,–
CN(Cc1ccccc1)C(=O)CCc1ccccc1,-9.9%,–
COc1ccccc1C(=O)NCC(=O)OCC(=O)Nc1nnc(-c2ccccc2)o1,-0.991%,–
Cc1cc(C#N)c(SCC(N)=O)nc1-c1ccc(F)cc1,-4.05%,–
COC(=O)c1cccc(NC(=O)c2cccc(N3C(=O)CCC3=O)c2)c1,-2.95%,–
CCCOC1CCCN(C(=O)c2cc(COc3cncc(Cl)c3)on2)C1 (centres undefined),–,1.41 µM (active)
NC(=O)COC(=O)/C=C/c1ccc2ccccc2n1,1.99%,–
O=C(COc1ccc(Cl)cc1)Nc1ccc2oc(=O)ccc2c1,3%,–
Nc1[nH][nH]c(=O)c1N=Nc1ccc2c(c1)OCO2,–,3.55 µM (active)
O=C(O)c1cccc(N2C(=O)Nc3ccccc3N2O)c1,-0.52%,–
O=C(O)/C(=C/c1cccnc1)NC(=O)c1ccccc1,2.06%,–

Compound,"activation, negative = inhibition",Potency
Cc1nc(N2CCCCC2)sc1C=O,-3.8%,–
CC(=O)c1ccc2c(c1)OCCOCCOc1ccc(C(C)=O)cc1OCCOCCO2,0.828%,–
O=C1C=C(c2cc(C(F)(F)F)cc(C(F)(F)F)c2)C[C@@H](c2ccc3c(c2)OCO3)C1,-9.28%,–
CC1CCCN(S(=O)(=O)c2ccc(C(=O)Nc3nnc(-c4ccncc4)o3)cc2)C1 (centres undefined),–,1.41 µM (active)
CCc1ccc(NC(=O)Cn2nnc(C(=O)NCc3ccc4c(c3)OCO4)c2N)cc1,-9.68%,–
c1ccc(-n2nc3ccccc3n2)cc1,-3.95%,–
CCn1c(=S)sc2c(=O)n(CC(=O)Nc3ccc(OC)cc3)c(C)nc21,3.7%,–
COCCn1c(C)cc(C(=O)COC(=O)CNC(=O)c2ccco2)c1C,-4.5%,–
COc1ccc(CNC(=O)CN2C(=O)NC3(CCCc4sccc43)C2=O)cc1 (centres undefined),6.95%,–
Cc1ccc(NC(=O)COC(=O)C2C3CC4OC(=O)C2C4C3)cc1Cl (centres undefined),3.77%,–
C=CCn1c(=NC(=O)c2cccs2)sc2cc(NC(C)=O)ccc21,–,3.98 µM (active)
Cc1cc(C(=O)Nc2ccc(C)c(S(=O)(=O)N3CCOCC3)c2)c2ccccc2n1,-0.945%,–
O=C(C1Cc2ccccc2CN1C(=O)c1ccco1)N1CCN(c2ccccc2)CC1 (centres undefined),-0.202%,–
CCOC(=O)N1CCC(NC(=O)CCc2ccccc2)CC1,4.41%,–
Cc1noc(C)c1-c1ccc2ncnc(NC(C)c3ccco3)c2c1 (centres undefined),-2.48%,–
CC(NC(=O)c1ccco1)C(=O)Nc1nc(-c2ccccn2)cs1 (centres undefined),9.64%,–
Cc1cc(C)c(C#N)c(SCC(=O)N(CC(C)C)C2CCS(=O)(=O)C2)n1 (centres undefined),-8.44%,–
O=C(Nc1ccc(Cl)cc1)OCc1cc(-c2ccccc2)on1,0.695%,–
CCc1nnc(NC(=O)C2CCN(C(=O)c3ccccc3C)CC2)s1,-6.02%,–
O=C(Nc1ccon1)c1nc[nH]c1C(=O)NCc1ccccc1,1.3%,–
O=C(CSc1ccc(-c2ccco2)nn1)Nc1cccc(F)c1,-1.84%,–
COc1ccc(C(=O)Nc2ccc3c(c2)OCO3)cc1OC,–,4.47 µM (active)
CCOc1ccccc1NC(=O)Cc1cccs1,-0.154%,–

Compound,"activation, negative = inhibition",Potency
O=C(Nc1ccccc1F)c1ccc2c(c1)OCO2,–,2.82 µM (active)
O=C(Nc1cc(S(=O)(=O)N2CCOCC2)ccc1OCC(F)(F)F)c1ccc(N2CCCC2=O)cc1,0.24%,–
COc1ccc(/C=N/NS(=O)(=O)c2ccc(NC(C)=O)cc2)cc1,-2.84%,–
CCCCN1C(=O)C(=O)N(CC(=O)Nc2cccc(C(C)=O)c2)C1=O,-1.65%,–
Cc1ccc(CNC(=O)c2cccc3c2C(=O)c2ccc(N4CCC(C)CC4)cc2S3(=O)=O)cc1,15.8%,–
O=C(O[C@@H]1[C@H](Cc2ccccc2)NS(=O)(=O)[C@H]2C[C@@H]3C=C[C@]12O3)c1ccccc1Br,-9.32%,–
CC(=O)c1c(C)[nH]c(C(=O)N2CCN(S(=O)(=O)c3ccc(F)c(F)c3)CC2)c1C,0.546%,–
S=C(Nc1cccnc1)Nc1ccccn1,-1.03% [at 1.84 µM],–
O=C(CN1C2=NCCN2c2ccccc21)c1cccs1,-0.857%,–
O=c1cc(CCl)nc2scc(-c3ccccc3)n12,-4.65%,–
O=C(COc1cccc(-n2cnnn2)c1)NCCC1=CCCCC1,-3.87%,–
O=C(Nc1ccn(Cc2ccccc2)n1)c1n[nH]c([N+](=O)[O-])c1Cl,–,0.355 µM (active)
CCOc1ccc(NC(=O)CN(C)C(=O)c2cccc(S(=O)(=O)N3CCCC3)c2)cc1OCC,-0.932%,–
O=C(NCCSc1ccccc1)c1ccco1,–,3.55 µM (active)
CN(C)S(=O)(=O)c1cccc(NC(=S)N/N=C/C(=O)c2ccccc2)c1,-3.18%,–
O=C(CCC(=O)c1ccccc1)NCc1cccc(C(F)(F)F)c1,3.01%,–
Cc1ccc(C(=O)COc2cccc(NC(=O)c3ccco3)c2)cc1,-4.08%,–
CC(=O)c1cc(C#N)c(SCC(=O)C(C)(C)C)nc1C,–,2.51 µM (active)
Cc1ccsc1C(=O)OCC(=O)Nc1cccc(F)c1,19.3%,–
CCn1c(SCC(=O)Nc2nccs2)nnc1-c1ccncc1,-6.47%,–
CCOC(=O)Cc1csc(SCC(=O)Nc2ccc(C)cc2F)n1,-0.949%,–
C=CCNC(=O)c1ccc(C)c(Br)c1,-1.69%,–
COc1ccc2nc(NC(=O)c3ccc(Br)s3)sc2c1,–,2.24 µM (active)
